Rows were chosen to be rich in hits. Some 2.1% of all compounds tested hit in one or more screens of this group.
APP transl inh = inhibitors of APP translation via 5'UTR reporter, primary screen, APP 5'UTR luciferase, SH-SY5Y cells | SH-SY5Y APP 5'UTR-luciferase reporter, luminescence | inhibition, % at 2 µM | 190,000 compounds, 0.82% hits | AID 1285, 2008;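 active means inhibition above a set limit, derived from the sample mean plus 3 SD, cut at about 45% in these data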
aSyn 5UTR inh = MLPCN primary screen, SNCA 5' untranslated region | alpha-synuclein 5'UTR reporter, inhibitor activity | inhibition, % (tested at 7.5 µM) | 300,000 compounds, 0.82% hits | AID 1813, 2009; in the data active means inhibition above about 60%;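 further: H4 neuroglioblastoma cells stably carrying SNCA 5'UTR luciferase fusion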
BaF3 tox = parental Ba/F3 cell viability inhibition, counter-screen for JAK2V617F inhibitor project, murine pro-B, CellTiter-Glo luminescence; CellTiter-Glo ATP luminescence; inhibition, % at 5.6 µM; 220,000 compounds, 1.1% hits; AID 1486, 2009;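 active means inhibition above a per-campaign cutoff, the mean inhibition of all tested compounds plus 3 SD, cut at about 27% in these data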
KLF5 inhibitor = KLF5 expression inhibitors, primary screen, DLD-1 cells, luminescence. DLD-1 KLF5 promoter-luciferase reporter. inhibition, % at 5 µM. 290,000 compounds, 0.23% hits;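 active means inhibition above a per-plate limit of that plate's mean compound inhibition plus 3 SD, cut at about 60% in these data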;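 further: higher means less KLF5 promoter-driven luciferase light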
IEC-6 tox-1 = cytotoxicity in IEC-6 intestinal epithelial cells, primary screen, cytotoxicity control for KLF5 inhibitor project, cell-based, luminescence | 290,000 compounds, 0.78% hits | inhibition, % at 5 µM | AID 1825, 2009 | IEC-6 cytotoxicity, luminescence viability
Ba/F3 V617F tox = reduced viability of JAK2V617F-dependent Ba/F3 cells, primary screen, JAK2V617F inhibitor project, cell-based, Ba/F3 EpoR-JAK2V617F, luminescence; 220,000 compounds, 1.1% hits; ATP luminescence; inhibition, % at 5.6 µM;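 active means inhibition above the campaign mean plus 3 SD over all tested compounds, cut at about 24% in these data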;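 further: cytokine-independent growth of Ba/F3 cells driven by EpoR plus mutant JAK2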
KLF5 confirm = KLF5 expression inhibitors, confirmation, DLD-1 cells, luminescence | inhibition, % at 4 µM | 610 compounds, 79% hits | AID 1834, 2009 | shares compounds with KLF5 inhibitor | DLD-1 KLF5 promoter firefly luciferase reporter;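 active means inhibition above a set limit taken from the earlier primary screen, cut at about 63% in these data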
IEC-6 tox-2 = cytotoxicity in rat IEC-6 cells, cytotoxicity control for KLF5 inhibitor project, cell-based, luminescence, triplicate; shares compounds with KLF5 inhibitor; IEC-6 rat intestinal cells, viability luminescence; inhibition, % at 4 µM; 610 compounds, 56% hits; AID 1905, 2009; in the data active means inhibition above about 23%;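 further: cells exposed to compounds for 48 hours before viability read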
IEC-6 cytotox cf = cytotoxic compounds in IEC-6 epithelial cells, confirmation, cytotoxicity control, cell-based, luminescence; shares compounds with IEC-6 tox-1; IEC-6 rat intestinal epithelial viability; inhibition, % at 5 µM; 1,900 compounds, 63% hits
Numbers stand for hits; 0 = inactive; - = not tested or not shown. Unless noted, no stated cut-off is given here; in the data, active means inhibition above about 22%; inactive means the rest.

SMILES | APP transl inh | aSyn 5UTR inh | BaF3 tox | KLF5 inhibitor | IEC-6 tox-1 | Ba/F3 V617F tox | KLF5 confirm | IEC-6 tox-2 | IEC-6 cytotox cf
Nc1ccc(-c2nc3ccc(C(=O)O)cc3s2)cc1 | 67 | 95 | 0 | 109 | 0 | 0 | 105 | 0 | -
CCOC(=O)c1[nH]c(C)c(C(=O)c2cc(F)ccc2F)c1C | 95 | 74 | 78 | 0 | 88 | 63 | - | - | 65
CN(C)c1ccccc1C(=O)c1ccccc1N(C)C | 91 | 0 | 75 | 0 | 74 | 77 | - | - | 22
COc1ccc(/C=C2\SC(=S)N(CCC(=O)Nc3ccc(C(=O)O)cc3)C2=O)cc1 | - | 0 | - | 0 | 0 | - | - | - | -
NC(=O)C1CCN(C(=O)CN(C2CCCCC2)S(=O)(=O)c2ccc(F)cc2)CC1 | - | 0 | - | 0 | 0 | - | - | - | -
CCN(CC(=O)Nc1ccccc1OC)C(=O)CSCC(=O)Nc1ccc(OC)cc1 | - | 0 | - | - | - | - | - | - | -
COc1ccc(Nc2ncnc3scc(-c4ccc(OC)cc4)c23)cc1 | 0 | 0 | 0 | 0 | 24 | 0 | - | - | 0
O=C(c1cc([N+](=O)[O-])ccc1N1CCOCC1)N1CCN(c2ccccc2)CC1 | - | 91 | - | 82 | 90 | - | 90 | 73 | 62
Cc1ccc2nc(-c3ccc4c(c3)OCCO4)cn2c1 | - | 110 | 79 | 103 | 75 | 81 | 106 | 57 | 61
C#CCOc1ccc(C2C3=C(COC3=O)Nc3cc4c(cc32)OCO4)cc1OC (stereo unspecified) | 94.6 | 132.0 | 95.1 | 78.9 | 94.9 | 94.0 | 88.1 | 82.7 | 84.4
CCCNC(=O)c1ccc2snnc2c1 | 0 | 0 | 0 | 0 | 0 | 0 | - | - | -
CC12C(=O)N(c3ccc(OC(=O)c4ccco4)cc3)C(=O)C1C1c3ccccc3C2c2ccccc21 (stereo unspecified) | 0 | 0 | 0 | 0 | 0 | 0 | - | - | -
O=S(=O)(Nc1cc(Sc2ncn[nH]2)c(O)c2ccccc12)c1ccccc1 | 76 | - | 99 | 68 | 85 | 95 | 0 | 0 | 0
O=C1N/C(=C\c2nc3ccccc3s2)c2ccccc21 | - | 0 | 0 | 0 | 0 | 0 | - | - | -
COc1ccc(C(=O)NCc2nnc(SCC(=O)N3CCC(C)CC3)o2)cc1 | 0 | 0 | 0 | 0 | 0 | 0 | - | - | -
Cc1ccc(NC(=O)c2cc3ccccc3oc2=O)cc1S(=O)(=O)N(C)C | 47 | 73 | 0 | 76 | 0 | 0 | 87 | 0 | -
Cc1ccc(N2C(=O)c3cccc4c(N)ccc(c34)C2=O)c2cccnc12 | - | 100 | 85 | 63 | 86 | 92 | 90 | 72 | 74
COc1cc(-c2noc(C)c2/C=C/c2ccc(OC(C)=O)cc2)cc(OC)c1OC | - | 95.2 | - | 71.1 | 91.1 | - | 83.5 | 62.8 | 60.3
COc1ccc2nc(SCC(=O)NC3CCCC3)c(C)cc2c1 | - | 0 | - | 71 | 45 | - | 85 | 0 | 27
O=c1nccc(N/N=C/c2ccccc2O)[nH]1 | - | 0 | - | 88 | 96 | - | 0 | 0 | 0
COc1ccc(CC(=O)NCc2ccc(-n3cccc3)cc2)cc1OC | - | 63.9 | - | 70.9 | 75.6 | - | 71.6 | 59.9 | 58.0
CCOCCCNCc1ccc(OCCC(C)C)c(OC)c1 | 0 | 0 | 0 | 0 | 0 | 0 | - | - | -
O=C1OCC2=C1C(c1ccc(F)cc1)c1cc3c(cc1N2)OCO3 (stereo unspecified) | 94.8 | - | 0 | 68.3 | 76.6 | 59.0 | 88.2 | 85.9 | 83.6
Cc1ccc(S(=O)(=O)N2CCCC2)s1 | - | 0 | - | 0 | 0 | - | - | - | -
COc1ccc(Oc2nc(SC)nc3ccsc23)cc1 | 0 | 0 | 0 | 0 | 0 | 0 | - | - | -
SMILES | APP transl inh | aSyn 5UTR inh | BaF3 tox | KLF5 inhibitor | IEC-6 tox-1 | Ba/F3 V617F tox | KLF5 confirm | IEC-6 tox-2 | IEC-6 cytotox cf
Cc1cc(C)c(Cn2cnc(-c3ccc([N+](=O)[O-])cc3)c2)c(C)c1 | 0 | 0 | 0 | 0 | 0 | 0 | - | - | -
COc1ccccc1-c1nnc2sc(-c3ccc(N(C)C)cc3)nn12 | 96.8 | 98.6 | 79.7 | 72.1 | 90.8 | 81.0 | 90.8 | 72.0 | 72.2
Cc1ccc(Nc2nc(-c3c(C)nc4ncccn34)cs2)cc1 | 94.8 | 84.0 | 77.9 | 73.4 | 89.8 | 76.3 | 78.7 | 72.6 | 59.4
O=C(Nc1ncccc1O)C1CCN(S(=O)(=O)c2ccc3ccccc3c2)CC1 | - | 0 | - | - | - | - | - | - | -
CCOC(=O)N1CCN(CC(=O)Nc2cc(OC)c(OC)cc2C#N)CC1 | 0 | 0 | 0 | 0 | 0 | 0 | - | - | -
CCCOc1ccc(/C(O)=C2/C(=O)C(=O)N(c3ccccn3)C2c2ccc(OC)cc2)cc1C (stereo unspecified) | - | 0 | - | 0 | 0 | - | - | - | -
Cc1sc2nc(-c3ccncc3)[nH]c(=O)c2c1-c1ccccc1 | 0 | 0 | 0 | 0 | 0 | 0 | - | - | -
C#CCn1cc(/C=N/NC(=O)COc2cccc3cccnc23)c2ccccc21 | 0 | 0 | 0 | 0 | 0 | 0 | - | - | -
CCc1nn(C(C)C(=O)N2CC(C)CC(C)C2)c(=O)c2cc3occc3n12 (stereo unspecified) | - | 0 | - | 0 | 0 | - | - | - | -
Cc1ccc(S(=O)(=O)NC(=O)NN2CC3CCCC3C2)cc1 (stereo unspecified) | - | 0 | - | 0 | 0 | - | - | - | -
Cc1ccc2[nH]c(C(=O)N/N=C/c3ccccc3O)c(C)c2c1 | - | 0 | - | 71 | 98 | - | 69 | 0 | 54
CCCS(=O)(=O)Nc1ccc2cn[nH]c2c1 | 0 | 0 | 0 | 0 | 0 | 0 | - | - | -
CC(C)N1CCc2c(sc(NC(=O)c3ccc([N+](=O)[O-])o3)c2C(N)=O)C1 | - | 104 | - | 72 | 99 | - | 0 | 90 | 86
O=C(NCCc1cccs1)c1ccc(Cl)cc1 | - | 0 | 0 | 0 | 0 | 0 | - | - | -
O=C(CSc1ncnc2nc[nH]c12)c1ccc(Cl)cc1 | - | 0 | - | 0 | 41.1 | - | - | - | 23.3
Cc1c(O)ccc(C(=O)CN2CCN(Cc3ccc4c(c3)OCO4)CC2)c1O | 0 | 0 | 0 | 0 | 60 | 0 | - | - | 0
COc1cc(-c2noc(C)c2/C=C/c2ccc(N)cc2)cc(OC)c1OC | - | 103.8 | - | 65.7 | 95.6 | - | 91.4 | 73.4 | 75.7
Cc1ccc(Nc2nc(-c3c(C)nc4ccccn34)cs2)cc1 | 96.3 | 0 | 92.2 | 87.2 | 93.8 | 93.7 | 87.0 | 79.0 | 78.5
COc1ccc(NS(=O)(=O)c2cc(NC(=O)c3ccc(=O)[nH]c3)ccc2N2CCCC2)cc1 | - | 0 | - | 0 | 42 | - | - | - | 25
CCOc1cc(N2CCOCC2)c(OCC)cc1NS(=O)(=O)c1ccc(Cl)s1 | 0 | 0 | 54.7 | 0 | 56.9 | 0 | - | - | 58.2

Compound activity: PubChem BioAssay, several laboratories
